Consider 40 compounds from PubChem BioAssay (NCI).

Compounds without any hit were thinned out: in the full panel of roughly 83,000, 20% have a hit.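 In brief: 96-well plates, 48 h treatment, single concentration, percent growth endpoint.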 A number with no mark means an inactive call. The source made the active and inactive calls.

This assay relates to UACC-62 melanoma. The assay can be described thus: NCI-60 one-dose screen, 48 h (100 = growth as untreated, 0 = no growth, -100 = all killed). The settings on record: 10 µM unless noted. The procedure:
Growth inhibition of the UACC-62 human tumor cell line is measured as a screen for anti-cancer activity. Cells are grown in 96 well plates and exposed to the test compound for 48 hours. Compounds are tested at a single concentration, which is 10^-5 M for most compounds. The reported endpoint is percent growth (GI% or GIPRCNT), where numbers from 0 - 100% represent growth inhibition, and numbers from -100% - 0 represent cell death. For example, a value of 40 represents 60% growth inhibition. A value of 0 means no net growth occurred over the course of the experiment. A value of -40 indicates 40% of cells at the beginning of the experiment died by the end of the experiment. A value of -100 means all cells are dead at the end of the experiment.
NCI-60 Human Tumor Cell Lines Screen was performed using the standard one-dose NCI protocol, which is described in more detail at https://dtp.cancer.gov/discovery_development/nci-60/default.htm.
Compounds with GIPRCNT values below 10 were considered active. Activity score was based on GIPRCNT using the following formula: […]
Score is 0 for GIPRCNT values of 100 or above, 50 for GIPRCNT values of 0, and 100 for GIPRCNT values of -100.
In the case of `COc1cc(OCc2cccc(Br)c2C)cc(OC)c1C=O`, the growth is 36.5%.

`O=C(CSc1nc2sc3c(c2c(=O)n1-c1ccccc1)CCCCC3)N/N=C/c1cccc([N+](=O)[O-])c1`: the growth was 65.9%.

Turning to `NC(=O)c1ccc(-c2c3ccccc3cc3c2ccc2ccccc23)cc1`, the growth was 33.4%.

In the case of `COc1ccc(-c2cc(-c3cc(OC)c(OC)c(OC)c3)c(C#N)c(=O)n2CCCCC(=O)NO)cc1`, the growth was 60.7%.

Take `O=C(CSc1oc(-c2ccccc2)nc1S(=O)(=O)c1ccccc1)Nc1ccc(F)cc1`: the growth is 66.4%.

`CC1=NC2=Nn3c(c4cnn(-c5ccccc5)c4n/c3=N\N)NN2C(c2ccccc2)=C1`: the growth is 77.6%.

Consider `Cn1cc(-c2nonc2-c2cn(C)c3ccccc23)c2ccccc21`, for which the growth is 30.6%.

As for `CCn1c(SCC(=O)N/N=C(\C)c2ccc(Cl)cc2)nc2c1c(=O)n(C)c(=O)n2C`, the growth is 95.2%.

As to `OB1OCc2cc(/C=C/c3cccc(C(F)(F)F)c3)ccc21`, the growth was 19.9%.

For the compound `CC(C)c1ccc(C(=O)Nc2nc3ccc(O)c(CN(C)C)c3s2)cc1`, the growth is 66%.

Take `CCC(C)(C)C(=O)O[C@H]1C[C@@H](C)C=C2C=C[C@H](C)[C@H](CC[C@@H]3CC(SCCN)CC(=O)O3)[C@H]21` (stereo not given in full): the growth was 84.3%.

For `COc1ccccc1NC(=O)N=Nc1c(O)[nH]c2ccccc12`, the growth was 79.2%.

For the compound `CCc1ccc(CCCC(=O)O)cc1`, the growth was 96.8%.

With `N#Cc1c(-c2ccccc2)[nH]c2ncc(-c3ccccc3)n2c1=O`, the growth was 87.8%.

Regarding `CCCNc1nc2ccccc2c2c1S(=O)(=O)c1ccc(Cl)cc1C2=O`, the growth is 10.9%.

With `C=C(C)[C@@H]1CCC[C@]2(COS(=O)(=O)c3ccc(C)cc3)CC[C@]3(C)[C@@H](CC[C@@H]4[C@@]5(C)CCCNC(C)(C)[C@@H]5CC[C@]43C)[C@@H]12`, the growth was 87.7%.

Turning to `N#Cc1ccc(O)c(C2=NCC(c3ccccc3)O2)c1` (stereo not given), the growth is 37.8%.

As for `CC(O)(c1ccccc1)C(c1ccccc1)C1CCCCN1` (stereo not given), the growth is 95.8%.

As to `COC(=O)c1nc(-c2ccccc2)oc1S(=O)(=O)Cc1ccccc1`, the growth was 91.1%.

As for `Clc1cc(Cl)c(Cl)c(-c2nnc(SCc3ccncc3Br)o2)c1`, the growth was 89.7%.

Turning to `Cc1ccc(/C=C2\COc3ccc(O)cc3C2=O)cc1`, the growth is 86.1%.

As for `Cn1cc(-c2csc(-c3cn(C(=O)OC(C)(C)C)c4ccc(Br)cc34)n2)c2ccnc(Cl)c21`, the growth was 96.1%.

As to `C=C1CC[C@@H]2[C@](C)(COC(C)=O)[C@H](OC(C)=O)CC[C@@]2(C)[C@@H]1CC(Nc1ccc(S(=O)(=O)Nc2ncccn2)cc1)C1=CCOC1=O` (stereo not given in full), the growth was 3.93% (active).

For the compound `CC(C)(C)CC(C)(C)NC(=O)Nc1ncccc1OCc1ccccc1`, the growth was 81.4%.

In the case of `C#CCOc1cccc(Nc2ncnc3cc(NC(=O)C=C)ccc23)c1`, the growth was 9.66% (active).

For `CCCCNC(=O)Oc1ccc(/C(=C(/C)Cc2ccc(OC)cc2)c2ccc(OCCN(CC)CC)cc2)cc1`, the growth was 84.7%.

`CCOC(=O)Cc1cnc(N/N=C(\C)c2cc3ccccc3o2)s1`: the growth was 86.3%.

Regarding `Clc1ccc2c(c1)C(c1c[nH]c3ccccc13)(c1c[nH]c3ccccc13)CCO2`, the growth is 57%.

As for `Nc1nc2ccc(-c3nc4ccc5[nH]ncc5c4c4c3CCCC4)cc2s1`, the growth was 102%.

Consider `C/C(Cc1ccc(Cl)cc1)=C(\c1ccc(O)cc1)c1ccc(Cl)cc1`, for which the growth is 84.6%.

Consider `Cc1c[n+](Cc2ccc3ccccc3c2)cn1Cc1ccc2ccccc2c1`, for which the growth is -30.5% (active).

Take `CC1(C)COB(OCC(C)(C)COB2OCC(C)(C)CO2)OC1`: the growth is 106%.

Regarding `CCCCCC(/C=N\NC(=S)N/N=C/C(=C/c1ccccc1)CCCCC)=C\c1ccccc1`, the growth was 56.8%.

As for `O=C1C(=O)N(Cc2ccc(-c3ccccc3)cc2)c2ccc(OC(F)(F)F)cc21`, the growth is 62.3%.

On to `Cc1csc(Nc2nc(-c3ccccn3)nc(C(Cl)(Cl)Cl)n2)n1`, for which the growth was 84.3%.

Regarding `CSc1nc(N)c(NS(=O)(=O)c2ccc(C(C)=O)cc2)c(=O)[nH]1`, the growth is 98.3%.

With `COc1c(B(O)O)cccc1-c1cc(C)c2c(ccc3[nH]ncc32)n1`, the growth is 98.8%.

As to `CCCCNC(=O)Oc1ccc(/C(=C(/C)Cc2ccc(OC)cc2)c2ccc(OCCN3CCCC3)cc2)cc1`, the growth is 45.4%.

Consider `COc1cc2ncnc(Nc3ccc(S(=O)(=O)Nc4cc(C)on4)cc3)c2cc1OCCCN1CCN(c2ccc(F)cc2)CC1`, for which the growth was 91%.

On to `Cn1cc(-c2csc(-c3c[nH]c4ccc(Br)cc34)n2)c2ccnc(Cl)c21`, for which the growth is 68.8%.
